MCF10A rerep = DNA re-replication induction in MCF 10a cells. MCF 10A DNA re-replication, Hoechst nuclear intensity, 48 h. Potency, µM (doses to about 46.1 µM), inactives show at the top dose activity, positive = re-replication, most hits filed as activators. hit rate 2.9% among 350,000; also: potency is read from the fitted curve at half-maximal effect; % of control where 0% means no effect; nearly all actives have a fitted effect of over 50% in size
ASM inhibitor = blocks human secretory acid sphingomyelinase. P17405. placental ASM, HMU-PC fluorogenic substrate, 60 min. Potency, µM (doses to about 57.5 µM), inactives show at the highest dose activity change, negative = inhibition, usual class: inhibitors. hit rate 0.006% among 340,000; also: potency is read from the fitted curve at half-maximal effect
Target sequence (P17405 47-631 limits assumed): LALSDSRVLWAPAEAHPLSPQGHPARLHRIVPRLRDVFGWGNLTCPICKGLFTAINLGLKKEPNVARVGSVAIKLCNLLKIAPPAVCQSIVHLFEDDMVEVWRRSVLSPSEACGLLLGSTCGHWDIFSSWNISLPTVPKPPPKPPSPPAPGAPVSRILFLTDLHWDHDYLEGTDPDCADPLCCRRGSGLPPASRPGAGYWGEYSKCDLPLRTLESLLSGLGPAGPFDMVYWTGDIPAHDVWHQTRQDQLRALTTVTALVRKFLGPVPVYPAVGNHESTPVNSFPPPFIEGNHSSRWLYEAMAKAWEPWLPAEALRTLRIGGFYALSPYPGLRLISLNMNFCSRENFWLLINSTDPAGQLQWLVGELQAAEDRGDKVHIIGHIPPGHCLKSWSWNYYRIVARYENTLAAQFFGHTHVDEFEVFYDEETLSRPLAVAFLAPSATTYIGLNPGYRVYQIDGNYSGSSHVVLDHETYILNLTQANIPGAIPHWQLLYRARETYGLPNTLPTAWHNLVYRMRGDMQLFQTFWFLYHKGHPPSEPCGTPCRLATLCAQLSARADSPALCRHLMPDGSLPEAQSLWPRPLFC
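Human placenta-derived ASM enzyme was preincubated with compound for 10 minutes at room temperature, then given fluorogenic substrate HMU-PC0 (9 uM final) for 60 minutes at 37 °C; a pH 10 stop preceded fluorescence reading at Ex 386/Em 447 nm.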
Giardia killer = kills Giardia lamblia. AID 540267. activity change, % at 7.66 µM, hits read low. Giardia lamblia trophozoite viability. hit rate 0.15% among 340,000; in the data active = activity change below about -80%; inconclusive = between about -30% and that limit;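 also: parasites exposed to compound for two days anaerobically before the ATP read; % is scaled to controls: 0 for no effect and ±100 for the full control effect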
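Killing of trophozoites was scored by loss of ATP luminescence after a 48 hrs anaerobic exposure to compounds at 37 deg C, using 100 cells per well.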
SW480 rerep = induces DNA re-replication in SW480 colon adenocarcinoma cells. SW480 DNA re-replication, Hoechst DNA content imaging, 48 h. hit rate 1.8% among 340,000. Potency, µM (series often up to 46.1 µM), for inactives: at the highest dose re-replication activation, most hits filed as activators. AID 624297; also: potency is read from the fitted curve at half-maximal effect; % of control where 0% means no effect; nearly all actives have a fitted effect of over 55% in size
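First, 250 cells per well were seeded. Next, compound or vehicle (23 nL) was pinned in, plates sat 48 hr at 37 C. Finally Hoechst was added for 40 min before fluorescence scanning.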
KB-V1 MDR tox = KB-V1 MDR subline cytotoxicity. KB-V1 MDR cells viability, CellTiter-Glo, 72 h. Potency, µM (doses to about 46.1 µM), usual class: cytotoxic. hit rate 3.4% among 400,000. AID 1347076; also: potency is read from the fitted curve at half-maximal effect; % is scaled to controls: 0 for no effect and ±100 for the full control effect; nearly all actives have a fitted effect of over 60% in size
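Readout: CellTiter-Glo luminescence, 10 min after addition. Cells: KB-V1 MDR subline, 72 h at 37 degrees C with compound. Analysis: corrected, normalized data fitted to concentration-effect curves.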
KB-3-1 cytotox = KB-3-1 parental cell cytotoxicity | KB-3-1 viability, CellTiter-Glo ATP luminescence, 72 h | Potency, µM (top dose mostly 46.1 µM), actives largely listed as cytotoxic | hit rate 1.4% among 400,000 | AID 1347075; also: potency is read from the fitted curve at half-maximal effect; % is scaled to controls: 0 for no effect and ±100 for the full control effect; nearly all actives have a fitted effect of over 60% in size
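Cytotoxicity measured as CellTiter-Glo luminescence after 72 h at 37 C. Compound titrations were pinned onto drug-naive KB-3-1 parental adenocarcinoma cells grown in DMEM with 10% FBS, and normalized data fitted to concentration-response curves.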
* hit, by the source's call; i = inactive; ? = inconclusive; . = no result shown. A selection: hits, their analogues and other compounds. The true share with any hit is near 6.9%. Unless noted, calls follow the shape of the dose curve; as a rule, active = well fitted curve in the direction sought with a large enough effect; inconclusive = small, poorly fitted or top-dose-only effect, or another doubt; inactive = no such curve, though single readings can be large; an effect the other way counts as inactive or inconclusive.

SMILES	MCF10A rerep	ASM inhibitor	Giardia killer	SW480 rerep	KB-V1 MDR tox	KB-3-1 cytotox
Cc1ccc2[nH]c3c(c2c1)CCNC3=O	0%	1%	-9	-13%	5.8µM*	?
Cc1cccc(NC(=O)C2CCC(CNS(=O)(=O)c3ccc(Br)s3)CC2)c1 (configuration not stated)	.	.	.	.	i	i
Cc1ccc(S(=O)(=O)N2CCCC2C(=O)Nc2nc3c(s2)CCCC3)cc1 (configuration not stated)	18%	1%	10	7%	i	?
Cc1cc(Nc2ccccc2)c2c([N+](=O)[O-])c(C)cc(C)c2n1	20%	-16%	-26	-6%	21µM*	?
CC1CCN(CCc2nc3cc(NC(=O)COc4ccc([N+](=O)[O-])cc4)ccc3n2C)CC1	?	-8%	-2	21µM*	i	?
Nc1c(-c2cccc(Cl)c2)cnn1-c1cccc(C(F)(F)F)c1	11%	-6%	9	3%	21µM*	?
O=C1NC(=Nc2ccccc2)S/C1=C\c1cccnc1	0%	3%	3	?	i	i
Nc1nc(-c2ccc3c(c2)CCO3)cs1	-2%	0%	-8	-5%	i	i
CCc1ccc2[nH]c(=O)c(CN(Cc3ccccc3OC)Cc3nnnn3Cc3ccco3)cc2c1	?	-12%	26	?	?	21µM*
O=C(N/N=C/c1c[nH]c2ccccc12)c1cc(Br)ccc1O	1%	-2%	9	?	i	i
CC(=O)NCCc1nc2cc(NC(=O)c3ccccc3C)ccc2n1C	0.58µM*	1%	-25	-2%	?	i
CC(C)n1c(N2CCN(S(=O)(=O)c3cccc([N+](=O)[O-])c3)CC2)nc2ccccc21	-4%	-3%	-17	4%	18µM*	i
CCOc1cccc2cc(C(=O)N3CCN(C/C=C/c4ccccc4)CC3)c(=O)oc12	1%	0%	-13	1%	8.2µM*	i
CCOc1ccc2nc(NCCNC(=O)Nc3cccc(C)c3)c(C#N)cc2c1	?	480%	7	9.2µM*	?	?
COc1ccc(Br)cc1C1=CC(=O)C[C@H](c2ccc(F)cc2)C1	.	.	.	.	16µM*	i
COC(=O)c1ccc2nc(-c3ccc(OC)c(OC)c3)c(CC3CCCCC3)n2c1	.	.	.	.	i	?
CCCN(CC(=O)Nc1ccc(F)c(F)c1F)C(=O)Cc1ccc(S(=O)(=O)N2CCOCC2)s1	18%	-1%	?	-6%	i	i
Cc1nc(SCC(=O)N(CC(C)C)C2CCS(=O)(=O)C2)c2c(C)c(C)sc2n1 (configuration not stated)	2%	-2%	-26	-6%	3.7µM*	?
Cc1ccc(S(=O)(=O)N2C[C@H]3n4c(=O)ccc(=O)n4C[C@H](OC(=O)NCc4ccccc4F)[C@@]3(O)C2)cc1	.	.	.	.	i	?
Cc1nc2ccccc2n1CC(=O)N/N=C\C=C\c1ccccc1	3%	-1%	-4	-2%	21µM*	i
CSCCC(C(=O)NC1CCCC1)n1c(-c2ccncc2)nc2ccccc21 (configuration not stated)	.	.	.	.	?	i
O=c1[nH]c(CN2CCN(S(=O)(=O)/C=C/c3ccccc3)CC2)nc2cc(Cl)ccc12	18µM*	31%	4	?	?	23µM*
CCOC(=O)NC1CCc2cc(OC)c(OC)c(OC)c2-c2ccc(SC)c(=O)cc21 (configuration not stated)	?	-6%	5	0.037µM*	0.23µM*	0.16µM*
COc1ccc(CC(=O)OCC(=O)N2CCc3ccccc32)cc1OC	-6%	8%	-5	-43%	?	i
CCn1c(=O)cc(OCC(=O)Nc2cc(OC)c(OC)c(OC)c2)c2ccccc21	.	.	.	.	i	i
SMILES	MCF10A rerep	ASM inhibitor	Giardia killer	SW480 rerep	KB-V1 MDR tox	KB-3-1 cytotox
O=S(=O)(N/N=C/c1cn(Cc2ccccc2)c2ccccc12)c1ccccc1	?	-19%	3	18%	21µM*	?
CCCCc1nn2c(=O)cc(COC(=O)c3ccccc3C)nc2s1	.	.	.	.	i	i
Clc1ccc(Nc2ncnc3ccc(Br)cc23)cc1	?	-18%	7	0%	10µM*	i
O=C1N(c2ccccc2)C[C@@H]2C[C@@H](c3cccs3)N3CCC[C@@]123	5.8µM*	2%	-1	21%	i	i
Cc1cc(C(Br)(Br)Br)nc2ccccc12	.	.	.	.	i	i
COc1cc(OC)cc(C(=O)N2CCN(C(=O)c3ccc(OC)c(OC)c3)CC2)c1	2%	3%	-8	-4%	i	i
C#CCSc1nccc(-c2nn(-c3ccc(C)cc3)ccc2=O)n1	?	7%	2	35%	?	i
Cn1c(=O)c(=O)n(C)c2cc(S(=O)(=O)CCC(=O)Nc3c(F)c(F)c(F)c(F)c3F)ccc21	-66%	-2%	0	-3%	?	i
Cc1ccc(NC(=O)CN(c2ccccc2)S(=O)(=O)N(C)C)cc1	3%	-2%	-10	-1%	15µM*	i
CCn1c(CN2CCCCC2)nc2cc(NC(=O)c3ccc([N+](=O)[O-])cc3)ccc21	.	.	.	.	6.5µM*	i
C=CCn1c(SCC(=O)NC)nc2sc3c(c2c1=O)CCC3	23%	2%	-13	-3%	2.1µM*	i
CCC(C)NC(=O)Cn1c(=O)n(Cc2ccc(C(=O)NCCCOC)cc2)c(=O)c2ccccc21 (configuration not stated)	.	.	.	.	i	i
CCCn1c(=N)c(C(=O)NCc2ccc3c(c2)OCO3)cc2c(=O)n3cccc(C)c3nc21	0%	35%	-13	-2%	i	i
CCN(C(=O)CSc1nc(C)nc2sc(C)c(C)c12)C1CCS(=O)(=O)C1 (configuration not stated)	-3%	-1%	-16	-21%	i	i
CCOC(=O)CNC(c1ccccc1)c1cc(Br)ccc1NC(=O)CCN1CCOCC1 (configuration not stated)	10µM*	0%	-25	107%	?	i
CCOC(=O)Cn1c(=O)n(CC2CCCO2)c2nc(-c3ccccc3)nc(C(N)=O)c21 (configuration not stated)	.	.	.	.	?	i
CC1=C(C(=O)Nc2ccccc2)C(c2ccccn2)n2nc(SCc3ccccc3)nc2N1 (configuration not stated)	.	.	.	.	i	i
O=C(C[N+]12CN3CN(CN(C3)C1)C2)c1ccc(Br)cc1	.	.	.	.	i	i
Oc1c(CNc2ccccc2)cc(COCc2ccccc2)c2cccnc12	8%	-9%	?	0.46µM*	i	i
O=c1c2ccccc2[nH]c2ccc(F)cc12	9.2µM*	i	5	16µM*	i	i
CCCCn1c(N)c(N(CCC(C)C)C(=O)C2=NN(c3cc(C)ccc3C)C(=O)CC2)c(=O)[nH]c1=O	4%	7%	-9	1%	i	i
COc1ccc(S(=O)(=O)n2nc(-c3ccco3)nc2NCc2ccc(OC)c(OC)c2)cc1	.	.	.	.	i	i
O=C(CCCN1C(=O)/C(=C/c2cccc(Br)c2)SC1=S)Nc1cccnc1	18µM*	-11%	-6	18µM*	i	?
